This is a sample that favours compounds with a hit; in the whole collection about 12% have one here.
BAZ2B block: inhibitors of human BAZ2B bromodomain. Potency, µM (top dose mostly 114 µM), most hits filed as inhibitors. AlphaScreen BAZ2B-H3K14Ac peptide displacement. 360,000 tested, 4.4% active. Q9UIF8; further: nearly all actives have a fitted effect of over 60% in size
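Complex of BAZ2B and biotin-H3K14Ac (50 nM apiece) forms over 30 min at RT, then faces library compounds up to 110 uM for another 30 min; AlphaScreen beads added, 20 min dark incubation, luminescence read.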
G9a inh: inhibitors of human histone lysine methyltransferase G9a | G9a H3K9 monomethylation, AlphaScreen, 2 h | 350,000 tested, 8.8% active | AID 504332 | Potency, µM (series often up to 102 µM), usual class: inhibitors; further: nearly all actives have a fitted effect of over 75% in size
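G9a (20 nM) preincubated 15 min RT with compounds, then 500 nM biotinylated H3K9 peptide and 20 uM SAM added; 2 h RT reaction. Monomethyl-H3K9 product detected by AlphaScreen with anti-H3K9me1 antibody, streptavidin donor and anti-rabbit IgG acceptor beads.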
HP1b binding inh: HP1-beta chromodomain-methylated histone interaction inhibition; P83916; AlphaScreen HP1-beta / biotin-H3K9me3 peptide binding; Potency, µM (top dose mostly 114 µM), most hits filed as inhibitors; 390,000 tested, 0.56% active; further: nearly all actives have a fitted effect of over 70% in size
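HP1-beta protein (50 nM final) preincubated 30 min at room temperature with biotinylated H3(1-18)K9me3 peptide (50 nM) in PBS pH 7.4, 0.01% Tween-20, then compound added for 30 min. AlphaScreen streptavidin donor/nickel chelate acceptor beads (10 ug/mL final), 30 min dark, luminescence read.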
JMJD2A Tudor inh: inhibitors of human JMJD2A Tudor domain | O75164 | AlphaScreen JMJD2A-Tudor / H3K4me3 peptide binding | Potency, µM (series often up to 114 µM), most hits filed as inhibitors | 390,000 tested, 4.4% active | AID 504339; further: nearly all actives have a fitted effect of over 50% in size
Target sequence (O75164 whole entry, looked up, the tested form may be a part): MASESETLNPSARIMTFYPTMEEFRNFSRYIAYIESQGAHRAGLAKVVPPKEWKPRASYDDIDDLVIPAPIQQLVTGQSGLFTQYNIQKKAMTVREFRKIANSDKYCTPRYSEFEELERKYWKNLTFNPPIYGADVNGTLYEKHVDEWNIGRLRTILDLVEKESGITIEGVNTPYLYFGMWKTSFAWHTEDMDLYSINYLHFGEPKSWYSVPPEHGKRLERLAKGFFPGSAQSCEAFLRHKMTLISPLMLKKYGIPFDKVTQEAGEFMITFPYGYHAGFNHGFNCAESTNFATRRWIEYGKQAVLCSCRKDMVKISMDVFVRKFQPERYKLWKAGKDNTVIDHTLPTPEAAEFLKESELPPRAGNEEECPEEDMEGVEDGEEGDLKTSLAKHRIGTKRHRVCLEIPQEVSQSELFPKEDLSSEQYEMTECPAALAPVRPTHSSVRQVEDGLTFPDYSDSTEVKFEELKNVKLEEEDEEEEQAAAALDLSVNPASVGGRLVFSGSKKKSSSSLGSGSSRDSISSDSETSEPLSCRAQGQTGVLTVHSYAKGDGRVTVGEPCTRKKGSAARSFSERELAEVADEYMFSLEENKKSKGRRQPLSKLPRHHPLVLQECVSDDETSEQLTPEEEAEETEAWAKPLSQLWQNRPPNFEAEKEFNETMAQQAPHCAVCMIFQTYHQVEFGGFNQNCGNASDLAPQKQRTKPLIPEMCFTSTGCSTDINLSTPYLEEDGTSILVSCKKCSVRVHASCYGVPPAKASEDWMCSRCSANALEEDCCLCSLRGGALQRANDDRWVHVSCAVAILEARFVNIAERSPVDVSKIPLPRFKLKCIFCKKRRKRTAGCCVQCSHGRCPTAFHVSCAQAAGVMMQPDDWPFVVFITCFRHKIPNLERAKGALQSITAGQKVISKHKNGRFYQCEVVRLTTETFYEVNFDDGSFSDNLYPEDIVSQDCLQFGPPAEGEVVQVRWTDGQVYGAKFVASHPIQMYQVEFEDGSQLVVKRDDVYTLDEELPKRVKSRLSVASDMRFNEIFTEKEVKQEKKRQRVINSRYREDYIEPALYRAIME
Sfp PPTase inh: blocks B. subtilis Sfp PPTase activity | Q9F4F7 | Potency, µM, most hits filed as inhibitors | 310,000 tested, 3.5% active | Biochemical Sfp PPTase activity, qHTS;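 further: the enzyme is Sfp with the accession as filed and its product quenches rhodamine fluorescence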
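Reaction rates are the 30-min fluorescence difference (ex 525, em 598 nm) in wells containing 15 nM Sfp, 5 uM rhodamine-CoA and 12.5 uM BHQ-2-YbbR at pH 7.6 with 10 mM MgCl2.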
L3MBTL1 block: inhibitors of human L3MBTL1. Q9Y468. AlphaScreen L3MBTL1–H3K9me1 peptide binding. Potency, µM (doses to about 57.1 µM), usual class: inhibitors. 230,000 tested, 0.66% active. AID 485360; further: nearly all actives have a fitted effect of over 60% in size
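L3MBTL1 50 nM + b-AHA-H3(1-15)K9me1 75 nM, 30 min RT; compound added, 30 min RT; streptavidin donor/Ni-chelate acceptor beads 10 ug/mL each final, 30 min RT dark; AlphaScreen read.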
Of the large screens only hits and unclear results are named; the others gave an inactive call. The call rests on the fitted dose curve; in most records, active means well fitted curve in the direction sought with a large enough effect; inconclusive means small, poorly fitted or top-dose-only effect, or another doubt; inactive means no such curve, though single readings can be large; an effect the other way counts as inactive or inconclusive.

CCC1C/C(=C/c2ccco2)C(=O)/C(=C/c2ccco2)C1 (stereo unspecified)	BAZ2B block 28µM, G9a inh 32µM, Sfp PPTase inh 32µM, L3MBTL1 block 32µM (no result: HP1b binding inh, JMJD2A Tudor inh)
O=c1c(-c2ccc(Cl)cc2)nc2cnc(N3CCNCC3)nc2n1CCc1ccccc1	Sfp PPTase inh 45µM (no result: BAZ2B block, HP1b binding inh, JMJD2A Tudor inh, L3MBTL1 block)
CCCCCCCC1=CC2=CC(=O)C(C)(O)C(=O)C2=CN1CCCC (stereo unspecified)	none (no result: BAZ2B block, G9a inh, HP1b binding inh, JMJD2A Tudor inh, L3MBTL1 block)
CCOC(=O)C(Sc1cc(C)nc(N)n1)C(C)=O (stereo unspecified)	G9a inh 18µM, JMJD2A Tudor inh 56µM, Sfp PPTase inh 56µM (no result: L3MBTL1 block)
NNc1nc2cc3c(cc2s1)OCCO3	BAZ2B block inconclusive, G9a inh 71µM, Sfp PPTase inh 40µM (no result: L3MBTL1 block)
N#CC1=C(N)Oc2ccc3ccccc3c2C1c1cccnc1 (stereo unspecified)	G9a inh 45µM
COc1ccc(-c2csc(Nc3ccccn3)n2)cc1OC	BAZ2B block 45µM, G9a inh 50µM, JMJD2A Tudor inh inconclusive
O=C(NC(=S)Nc1cc([N+](=O)[O-])ccc1O)c1ccc2c(c1)OCO2	BAZ2B block inconclusive, G9a inh inconclusive, HP1b binding inh inconclusive (no result: L3MBTL1 block)
COc1ccc2[nH]c(C(=O)NCCN3CCCCC3)cc2c1	G9a inh 56µM (no result: L3MBTL1 block)
CCc1cccc2sc(N(CCCN3CCOCC3)C(=O)CS(=O)(=O)c3ccccc3)nc12	JMJD2A Tudor inh inconclusive (no result: Sfp PPTase inh)
Cc1cccc(N2CCN(C(=O)C3CCCN(S(=O)(=O)c4cccc5nsnc45)C3)CC2)c1C (stereo unspecified)	G9a inh inconclusive (no result: BAZ2B block, Sfp PPTase inh, L3MBTL1 block)
Cc1cccc(NC(=O)CSCC(=O)Nc2ccc(S(=O)(=O)N3CCCCC3)cc2)c1	G9a inh 32µM (no result: Sfp PPTase inh)
COC(=O)C1=C(C)N(c2cc(C)cc(C)c2)/C(=C/c2ccco2)C1=O	BAZ2B block 50µM, G9a inh inconclusive, JMJD2A Tudor inh 79µM, Sfp PPTase inh inconclusive, L3MBTL1 block 13µM
S=c1[nH]nc(-c2cccnc2)n1-c1ccccc1	G9a inh 1.6µM, JMJD2A Tudor inh 7.9µM, Sfp PPTase inh 79µM
CCN1CCN(Cc2ccc(OCc3ccccc3)cc2)CC1	none
CCN(C(=O)CN1CCc2ccccc21)c1c(N)n(Cc2ccccc2)c(=O)[nH]c1=O	G9a inh 28.2µM
Clc1ccc2c(N/N=C/c3cccnc3)ccnc2c1	Sfp PPTase inh 50.1µM
O=C(Cc1ccccc1)Nc1ccc(-c2nnc(-c3ccco3)o2)cc1	none
O=C(O)c1c2c(nc3ccc(F)cc13)CCC2	none
COc1ccc(OC)c(NC(=O)COC(=O)CCc2nc3ccccc3c(=O)[nH]2)c1	none (no result: BAZ2B block, G9a inh, Sfp PPTase inh)
Cc1ccc(OCCN2C(=O)C(=O)c3cc(C)ccc32)cc1	BAZ2B block 35µM, G9a inh 25µM, HP1b binding inh inconclusive, JMJD2A Tudor inh 56µM
COc1cccc(OC)c1OCCCCCCN1CCN(C)CC1	none (no result: L3MBTL1 block)
Cc1cccc(/C=N/NC(=O)C2CCCNC2=O)c1 (stereo unspecified)	none
O=c1c(-c2ccccc2)nc2cnc(N3CCNCC3)nc2n1Cc1ccc(F)cc1	none (no result: BAZ2B block, HP1b binding inh, JMJD2A Tudor inh, L3MBTL1 block)
O=C(COc1ccccc1)Nc1ccccc1F	none
CCC(=O)Nc1nnc(-c2ccco2)o1	BAZ2B block inconclusive, G9a inh 22.4µM, JMJD2A Tudor inh 44.7µM (no result: L3MBTL1 block)
O=C(O)/C=C/c1ccc(S(=O)(=O)Nc2ccc(OCc3ccccc3)cc2)cc1	none (no result: L3MBTL1 block)
O=C(COC(=O)CSc1ccc([N+](=O)[O-])cc1)NC1CCCCCCC1	G9a inh 45µM, HP1b binding inh inconclusive, JMJD2A Tudor inh inconclusive (no result: Sfp PPTase inh)
COc1ccc(CCNc2nc(-c3sc(N)nc3C)cs2)cc1OC	BAZ2B block 50.1µM, G9a inh inconclusive, HP1b binding inh inconclusive, JMJD2A Tudor inh 56.2µM (no result: L3MBTL1 block)
CCOc1ccc2nc(Cl)c(C3CC(c4ccc(C)cc4)=NN3C(=O)CCCC(=O)O)cc2c1 (stereo unspecified)	JMJD2A Tudor inh inconclusive (no result: Sfp PPTase inh, L3MBTL1 block)
Cc1ccc(C)n1-c1nnc(N2CCCC(C(=O)Nc3ccccc3Br)C2)s1 (stereo unspecified)	none (no result: Sfp PPTase inh, L3MBTL1 block)
CCN(C(=O)COC(=O)CSc1ccc([N+](=O)[O-])cc1)C1CCS(=O)(=O)C1 (stereo unspecified)	HP1b binding inh 50µM, JMJD2A Tudor inh 35µM (no result: L3MBTL1 block)

Compound activity: PubChem, National Center for Advancing Translational Sciences (NCATS)
